# Assay results as given in PubChem BioAssay AID1733 (National Center for Advancing Translational Sciences (NCATS), 2009).
# “And” between values parts separate entries of the source, which are not always exact repeats. Equal entries are not always repeated. Results filed as inconclusive are left out. A number with no mark means an inactive call. The source made the active and inactive calls. The call rests on the fitted dose curve; in most records, active means well fitted inhibition curve with a large enough effect; inconclusive means small, poorly fitted or top-dose-only effect; inactive means flat fitted curve, though single readings scatter.
# Target: Luciferin 4-monooxygenase (Photinus pyralis) (UniProt P08659)
# Assay: Counterscreen Assay for Enhancers of SMN2 Splice Variant Expression: Interaction with Luciferase Reporter
# Details: purified firefly luciferase, luminescence, 5 min; series mostly up to 40.3 µM
# Method in brief: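 Cell-free counterscreen with purified firefly luciferase (5 nM) in 50 mM Tris-acetate pH 7.6, 10 mM Mg acetate, 0.05% BSA, 0.01% Tween. Compound incubated 5 min at room temperature, then luminescence read after britelite plus detection reagent.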
# Luciferin 4-monooxygenase (Photinus pyralis), sequence (P08659 whole entry, looked up, canonical isoform): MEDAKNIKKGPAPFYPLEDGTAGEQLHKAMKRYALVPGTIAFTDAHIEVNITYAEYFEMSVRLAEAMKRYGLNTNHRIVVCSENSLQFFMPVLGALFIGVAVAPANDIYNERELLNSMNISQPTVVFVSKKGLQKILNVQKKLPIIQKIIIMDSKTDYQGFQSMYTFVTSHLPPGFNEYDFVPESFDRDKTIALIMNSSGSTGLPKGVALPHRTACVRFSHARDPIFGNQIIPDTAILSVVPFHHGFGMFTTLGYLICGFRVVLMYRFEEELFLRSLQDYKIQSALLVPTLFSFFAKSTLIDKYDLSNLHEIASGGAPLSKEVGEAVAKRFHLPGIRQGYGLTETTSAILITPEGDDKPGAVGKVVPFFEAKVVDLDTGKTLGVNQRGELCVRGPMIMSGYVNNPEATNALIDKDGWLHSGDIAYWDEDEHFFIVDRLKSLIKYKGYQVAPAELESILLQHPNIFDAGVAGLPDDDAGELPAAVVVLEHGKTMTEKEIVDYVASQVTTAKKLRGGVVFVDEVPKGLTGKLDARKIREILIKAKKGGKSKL
SMILES,Potency,"activity change, negative = inhibition"
Cc1ccc(C2c3c(oc4ccccc4c3=O)C(=O)N2CCCN2CCOCC2)o1 (centres undefined),12.6 µM (active),–
Clc1ccc(-c2nnc(-c3ccccc3)nc2N2CCSCC2)cc1,11.2 µM (active),–
OCCCNc1nc(-c2ccc(Cl)cc2)nnc1-c1ccccc1,inactive,–
C#CCn1c(S(=O)(=O)Cc2ccccc2Cl)nc(-c2ccccc2)c1-c1ccccc1,–,12% [at 48.7 pM]
Cc1oncc1C(=O)Nc1ccc(C(F)(F)F)cc1,0.891 µM (active),–
CC(/C=C/C(=O)NO)=C\[C@@H](C)C(=O)c1ccc(N(C)C)cc1,inactive,–
COc1nc(-c2ccc(Cl)cc2)nnc1C,inactive,–
NC(=O)C1(N2CCCCC2)CCN(c2nc(-c3ccccc3)cs2)CC1,inactive,–
COCCCN1C(=O)C(=O)/C(=C(/O)c2ccc3c(c2)CC(C)O3)C1c1cccnc1 (centres undefined),–,4.07% [at 48.7 pM]
Nc1ccccc1-c1nnn(CC(=O)N2CCCc3ccccc32)n1,–,2.12% [at 48.7 pM]
c1ccc(-c2nnc(-c3ccccc3)c(-c3c[nH]c4ccccc34)n2)cc1,inactive,–
Cc1ccc(-c2csc(N3CCC(NS(=O)(=O)c4ccc5c(c4)OCCO5)CC3)n2)cc1,inactive,–
COc1c(C)c2c(c(O)c1C/C=C(\C)CCC(=O)O)C(=O)OC2,inactive,–
CCCc1sc(N2CCCC(C(N)=O)C2)nc1-c1ccccc1 (centres undefined),inactive,–
Cc1ccc(C(=O)Cn2c3c(sc2=N)CCCC3)cc1,126 nM (active) and 100 nM (active),–
O=C(Nc1cccnc1)/C(N=Nc1c(Cl)cccc1Cl)=C(\O)c1ccccc1,–,-9.05% [at 48.7 pM]
OCCCNc1nc(-c2ccc(Cl)cc2)nnc1-c1ccc(Br)cc1,inactive,–
CCOC(=O)c1c(-c2cccc(C)c2)csc1NC(=O)c1c(-c2ccccc2)noc1C,–,-9.91% [at 48.7 pM]
Nn1c(SCC(=O)NCCC2=CCCCC2)nnc1C1CCCCC1,–,2.17% [at 48.7 pM]
COC(=O)C1=C(C)NC(=O)/C1=C\c1cc(C)n(-c2ccccc2F)c1C,–,8.15% [at 48.7 pM]
CCCSc1nnc2c(n1)OC(c1sccc1C)Nc1ccccc1-2 (centres undefined),14.1 µM (active),–
Cc1ccc(-c2nnc(-c3ccccc3)c(-c3ccccc3)n2)cc1,inactive,–
FC(F)C(F)(F)C1=CC(c2cccs2)=NCCN1,–,-4.71% [at 48.7 pM]
O=C1CCC(C(=O)Nc2cccc3ccccc23)N1 (centres undefined),–,7.8% [at 48.7 pM]
